Source: PubChem BioAssay AID493030 (The Scripps Research Institute Molecular Screening Center, 2011)
Hit rate of the full screen: of about 2,300 compounds, about 1,500 (65%) were called active. The set was probably picked from earlier hits. This is one part of a sample in which actives are shown more often than they occur.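 Rule for the calls: active = mean inhibition over three repeats above a set limit taken from the earlier primary screen (cut at about 30% in these data); inactive = the rest.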

The molecules below were run against Platelet-activating factor acetylhydrolase 2, cytoplasmic (Homo sapiens) (UniProt Q99487) (assay: inhibition of cytoplasmic PAF acetylhydrolase 2 – biochemical, fluorescence polarization, human, confirmation (AID 493030;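 note: inhibitor blocks binding of rhodamine activity probe so polarization falls; 0% = enzyme with DMSO and 100% = wells lacking PAFAH2 protein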)). Details: recombinant PAFAH2, FP-rhodamine activity probe, at 3.39 µM, hits give high values.
With Cc1cccc(N2C(=O)NC(=O)/C(=C\c3cnn(-c4ccccc4)c3)C2=O)c1 the inhibition was 35.3% (active).
COc1cccc(N2C(=O)NC(=O)/C(=C\c3cn(C)c4ccccc34)C2=O)c1 was tested, and the inhibition was 36.5% (active).
In the case of O=C(COC(=O)c1ccccc1)Nc1ccc(Cl)cc1C(=O)c1ccccc1, the inhibition is reported as 39.7% (active).
